We go through 40 compounds from the supplement of paper PMC12024529.

For this test, the system named is HEK293 WT BDD-FVIII-Gluc. Nature of the test: secreted FVIII-Gluc luciferase Z-score vs DMSO control; higher = more FVIII-Gluc secretion. The settings on record: 5 µM. The method, then: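 Natural plant-compound library (480 compounds, ST catalogue IDs) screened on HEK293 cells stably expressing WT BDD-FVIII-Gaussia luciferase fusion at 5 µM. Secreted Gluc activity in the medium is given as a Z-score relative to DMSO controls.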
With `Oc1ccc(CC2NCCc3cc(O)c(O)cc32)cc1O` (stereo not given), the “secreted FVIII-Gluc luciferase Z-score” value was 0.392.

As for `CN1CCc2cc3c(cc2[C@H]1[C@H]1OC(=O)c2c1ccc1c2OCO1)OCO3`, the “secreted FVIII-Gluc luciferase Z-score” value is 0.159.

In the case of `O=c1ccc2cc(OC3OC(CO)C(O)C(O)C3O)c(O)cc2o1` (stereo not given), the “secreted FVIII-Gluc luciferase Z-score” value stood at 0.455.

Consider `CCC1(O)C(=O)OCc2c1cc1n(c2=O)Cc2cc3ccccc3nc2-1` (stereo not given), for which the “secreted FVIII-Gluc luciferase Z-score” value was -3.23.

On to `COc1ccc(CC2c3cc(OC)c(OC)cc3CCN2C)cc1OC` (stereo not given), for which the “secreted FVIII-Gluc luciferase Z-score” value is -1.36.

Turning to `COC1=CC2C3Cc4ccc(OC)c(O)c4C2(CCN3C)CC1=O` (stereo not given), the “secreted FVIII-Gluc luciferase Z-score” value was -0.0187.

Regarding `O=c1cccc2n1CC1CC2CN(CCO)C1` (stereo not given), the “secreted FVIII-Gluc luciferase Z-score” value is 0.624.

With `O=CN1C[C@@H]2C[C@H](C1)c1cccc(=O)n1C2`, the “secreted FVIII-Gluc luciferase Z-score” value amounted to 0.583.

Regarding `CCCCCC[C@H]1C(=O)O[C@H](C)[C@H](NC(=O)c2cccc(NC=O)c2O)C(=O)O[C@@H](C)[C@@H]1OC(=O)CC(C)C`, the “secreted FVIII-Gluc luciferase Z-score” value was -3.29.

With `CC(C)[C@H]1C(=O)N2CCC[C@H]2[C@]2(O)OC(NC(=O)[C@@H]3C=C4c5cccc6[nH]cc(c56)C[C@H]4N(C)C3)(C(C)C)C(=O)N12` (stereo not given in full), the “secreted FVIII-Gluc luciferase Z-score” value amounted to 0.939.

Turning to `c1cncc(C2CCCCN2)c1` (stereo not given), the “secreted FVIII-Gluc luciferase Z-score” value is -0.711.

Turning to `C=C(C)[C@@H]1[C@H]2OC(=O)[C@@H]1[C@]1(O)C[C@H]3O[C@]34C(=O)O[C@H]2[C@]14C`, the “secreted FVIII-Gluc luciferase Z-score” value was 0.972.

Take `C[C@@H]1O[C@@H](O[C@H]2C[C@@H](O)[C@]3(CO)[C@H]4[C@H](O)C[C@]5(C)[C@@H](C6=CC(=O)OC6)CC[C@]5(O)[C@@H]4CC[C@]3(O)C2)[C@H](O)[C@H](O)[C@H]1O`: the “secreted FVIII-Gluc luciferase Z-score” value was -3.87.

On to `COc1cc2c(cc1OC)-c1c(OC)c(OC)c(C=O)c3c1[C@H](C2)N(C)CC3`, for which the “secreted FVIII-Gluc luciferase Z-score” value stood at 0.0709.

Consider `COc1cc2c(cc1O)C[C@H]1c3c(cc(OC)c(O)c3-2)CCN1C`, for which the “secreted FVIII-Gluc luciferase Z-score” value was found to be 0.61.

As for `CN1CC[C@@]2(C)c3cc(O)ccc3N(C)[C@@H]12`, the “secreted FVIII-Gluc luciferase Z-score” value is -0.624.

In the case of `c1cc2c(cc1C1OCC3C(c4ccc5c(c4)OCO5)OCC13)OCO2` (stereo not given), the “secreted FVIII-Gluc luciferase Z-score” value was -0.0258.

Consider `CCN1CC2(COC(=O)c3ccccc3N3C(=O)CC(C)C3=O)CC[C@H](OC)[C@@]34C5C[C@@H]6[C@@H](OC)C[C@@](O)(C5[C@H]6OC)[C@](O)([C@@H](OC)C23)[C@@H]14.[O-][Cl+3]([O-])([O-])O` (stereo not given in full), for which the “secreted FVIII-Gluc luciferase Z-score” value came out at 0.461.

For `COc1cc2c(cc1OC)C13CCN4CC5=CCOC6CC(=O)N2C1C6C5CC43` (stereo not given), the “secreted FVIII-Gluc luciferase Z-score” value is 0.159.

For `CN1CC(C(=O)NC2(C)OC3(O)C4CCCN4C(=O)C(Cc4ccccc4)N3C2=O)C=C2c3cccc4[nH]cc(c34)CC21` (stereo not given), the “secreted FVIII-Gluc luciferase Z-score” value came to 0.871.

For `CC1=C2C3OC(=O)C(C)C3CC[C@@]2(C)C=CC1=O` (stereo not given in full), the “secreted FVIII-Gluc luciferase Z-score” value amounted to 0.0932.

As for `COc1ccc2c(c1OC)C(=O)O[C@@H]2[C@H]1c2cc3c(cc2CCN1C)OCO3`, the “secreted FVIII-Gluc luciferase Z-score” value worked out at 1.04.

Regarding `COc1ccc2c3c([nH]c2c1)C(C)=NCC3`, the “secreted FVIII-Gluc luciferase Z-score” value was -2.05.

`CO[C@]12C[C@@H](COC(=O)c3cncc(Br)c3)CN(C)[C@@H]1Cc1cn(C)c3cccc2c13`: the “secreted FVIII-Gluc luciferase Z-score” value was 0.94.

Regarding `CN[C@H]1CCc2cc(OC)c(OC)c(OC)c2-c2ccc(OC)c(=O)cc21`, the “secreted FVIII-Gluc luciferase Z-score” value is -3.62.

As to `CCCN1C[C@H](CSC)C[C@@H]2c3cccc4[nH]cc(c34)C[C@H]21`, the “secreted FVIII-Gluc luciferase Z-score” value is 0.385.

For the compound `O=c1cccc2n1CC1CC2CN2CCCC[C@H]12` (stereo not given in full), the “secreted FVIII-Gluc luciferase Z-score” value amounted to 0.225.

In the case of `CC[C@H]1C2C[C@H]3[C@@H]4N(C)c5ccccc5[C@]45C[C@@H](C2[C@H]5O)N3[C@@H]1O` (stereo not given in full), the “secreted FVIII-Gluc luciferase Z-score” value came out at 0.504.

`CN1Cc2c(ccc3c2OCO3)C2C(O)Cc3cc4c(cc3C21)OCO4` (stereo not given): the “secreted FVIII-Gluc luciferase Z-score” value is -5.22.

As for `CCCCc1ccc(C(=O)O)nc1`, the “secreted FVIII-Gluc luciferase Z-score” value was found to be 0.032.

For the compound `C[C@]12CC[C@H](O)CC1=CC[C@@H]1[C@@H]2CC[C@]2(C)C(=O)CC[C@@H]12`, the “secreted FVIII-Gluc luciferase Z-score” value came to 1.29.

Turning to `CN[C@@H](Cc1c[nH]c2ccccc12)C(=O)O`, the “secreted FVIII-Gluc luciferase Z-score” value was found to be 0.0662.

For `CN1C[C@@H](CO)C=C2c3cccc4[nH]cc(c34)CC21` (stereo not given in full), the “secreted FVIII-Gluc luciferase Z-score” value came to 0.731.

With `COc1ccc(Cc2nccc3cc(OC)c(OC)cc23)cc1OC`, the “secreted FVIII-Gluc luciferase Z-score” value was -0.721.

With `COc1cc2c(cc1OC)C(C)NCC2` (stereo not given), the “secreted FVIII-Gluc luciferase Z-score” value was determined as 0.0745.

Turning to `CN1CCc2cc3c(cc2[C@H]1[C@@H]1OC(=O)c2c1ccc1c2OCO1)OCO3`, the “secreted FVIII-Gluc luciferase Z-score” value was found to be 0.754.

On to `CNC1C2CN3CCC(O2)C13` (stereo not given), for which the “secreted FVIII-Gluc luciferase Z-score” value was -1.02.

As to `O=C1C=C2C=C[C@@H]3C[C@@]2(O1)[C@H]1CCCCN31`, the “secreted FVIII-Gluc luciferase Z-score” value came to 0.666.

With `C[C@]12CC[C@H](O)C[C@H]1CC[C@@H]1[C@@H]2C[C@@H](O)[C@]2(C)[C@@H](C3=CC(=O)OC3)CC[C@]12O`, the “secreted FVIII-Gluc luciferase Z-score” value is -7.45.

As to `C[C@]12CC[C@H](O)C[C@@H]1CC[C@@H]1[C@@H]2CC[C@]2(C)C(=O)CC[C@@H]12`, the “secreted FVIII-Gluc luciferase Z-score” value is 0.049.
